About 5,100 (32%) of roughly 16,000 compounds were called active. Another 25% or so got no clear call; they are omitted. Calls follow the shape of the dose curve; as a rule, active = well fitted curve in the direction sought with a large enough effect; inconclusive = small, poorly fitted or top-dose-only effect, or effect the other way; inactive = no such curve, though single readings can be large or run the other way. Some of the results follow. Square brackets hold non-standard residues; d marks the D form. Peptide text beside a SMILES is read from it.
% is scaled to controls: 0 for no effect and ±100 for the full control effect.

Cytochrome P450 3A4 (Homo sapiens), sequence (P08684 whole entry, looked up): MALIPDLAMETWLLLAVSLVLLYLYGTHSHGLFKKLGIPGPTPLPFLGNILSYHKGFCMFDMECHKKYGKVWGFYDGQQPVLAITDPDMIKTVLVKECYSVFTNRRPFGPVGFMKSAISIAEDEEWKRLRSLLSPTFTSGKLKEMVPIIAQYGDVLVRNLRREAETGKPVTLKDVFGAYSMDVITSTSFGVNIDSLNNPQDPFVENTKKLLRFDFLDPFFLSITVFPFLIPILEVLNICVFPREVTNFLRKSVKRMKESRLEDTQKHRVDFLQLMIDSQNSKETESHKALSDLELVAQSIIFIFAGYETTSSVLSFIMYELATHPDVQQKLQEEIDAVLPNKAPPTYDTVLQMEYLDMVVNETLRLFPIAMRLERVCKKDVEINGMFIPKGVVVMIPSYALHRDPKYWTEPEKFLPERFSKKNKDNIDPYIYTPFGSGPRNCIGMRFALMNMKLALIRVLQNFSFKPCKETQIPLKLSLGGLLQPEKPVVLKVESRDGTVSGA

The experiment concerns the target Cytochrome P450 3A4 (Homo sapiens) (UniProt P08684). Nature of the experiment: Cytochrome panel assay with activity outcomes. The following applies: recombinant CYP, pro-luciferin dealkylation, luminescence, p450-cyp3a4; series mostly up to 57.1 µM.
By AC50 is commonly meant the midpoint of the concentration-response curve, whichever way the signal moves. For `Cc1nn(C)c(Cl)c1NC(=O)OCc1ccc(F)cc1`, the AC50 entry is “inactive”.

As to `NCC(=O)N[C@H](CO)C(=O)O` (H-Gly-[dS]-OH), the activity, negative = inhibition was -9.24% [at 11.4 µM] (inactive).

Regarding `COc1ccccc1CNC(=O)c1cc2c(C)nn(Cc3ccc(F)cc3)c2s1`, the AC50 was 2.82 µM (active).

As to `CCCCc1cc2ccccc2c(OCCN(C)C)n1`, the AC50 result was “inactive”.

In the case of `Cc1nc(CN2CCCCC2)c(O)c(=O)[nH]1`, the activity, negative = inhibition is -5.47% [at 11.4 µM] (inactive).

Consider `CC(C)OC(=O)c1nnn(-c2nonc2N)c1CSc1ccccn1`, for which the AC50 is 0.398 µM (active).

In the case of `CN1CCN(c2ncncc2-c2ccccc2Cl)CC1`, the AC50 is 1.58 µM (active).

For `COc1ccccc1-c1cc(NCc2ccccc2)ncn1`, the AC50 entry is “inactive”.

`COc1cc(/C=N/O)cc(Br)c1OCc1cccc(Cl)c1`: the AC50 is 14.1 µM (active).

Take `Nc1nc2c(nc(Br)n2[C@@H]2O[C@H]3COP(=O)(O)O[C@@H]3[C@H]2O)c(=O)[nH]1`: the AC50 entry is “inactive”.

For the compound `N#Cc1cccc(NC(=O)N2CC[C@@]3(CCCN(S(=O)(=O)c4ccccc4)C3)C2)c1`, the AC50 was 3.16 µM (active).

With `CN1CCN(c2ncc3nc(-c4cc(F)cc(F)c4)c(=O)n(C)c3n2)CC1`, the AC50 entry was “inactive”.

As for `Nc1nc2c(c(=O)[nH]1)N[C@H](CCNc1ccc(C(=O)O)cc1)CN2`, the activity, negative = inhibition was -0.744% [at 11.4 µM] (inactive).

For `Cc1cc(Nc2ccccc2)nc(N)n1`, the AC50 entry is “inactive”.

With `C1CCN(CC[C@@H]2CCCCN2)CC1`, the activity, negative = inhibition is -2.6% [at 11.4 µM] (inactive).

For `CCOC(=O)N/N=C1/C[C@@H](O)[C@@H](O)[C@@H]2[C@@H]3C(=O)N(CC)C(=O)[C@H]3CC[C@H]12`, the activity, negative = inhibition was -6.5% [at 11.4 µM] (inactive).

For the compound `CCc1ccc2c(c1)cc(CN(C(=S)Nc1cccc(C)c1)C1CC1)c1nnnn12`, the AC50 is 2.24 µM (active).

As for `C=CC[C@@H]1C=C[C@@H](O/N=C\[C@@H](OC)[C@H](C)/C=C\CC(=O)OC)[C@@H](CO)O1`, the AC50 was 3.16 µM (active).

In the case of `Nc1nc(N)nc(CCCc2nc(N)nc(N)n2)n1`, the activity, negative = inhibition was -12.5% [at 11.4 µM] (inactive).

`Cc1cc(NC(=O)COC(=O)c2ccc(NS(=O)(=O)c3ccc(C)c(C)c3)cc2)no1`: the AC50 is 5.01 µM (active).

In the case of `CSc1nnc(-c2sccc2OCc2ccccc2)n1C`, the AC50 entry is “inactive”.

In the case of `COc1ccc(-n2c(C)n[nH]c2=O)cc1`, the AC50 entry was “inactive”.

Turning to `COc1ccc(S(=O)(=O)N2CC3C4C=CC(C4)C3C2)cc1` (stereo not drawn), the AC50 is 14.1 µM (active).

`CN(CC(=O)O)Cc1c(O)c(Cl)cc(Cl)c1Cl`: the activity, negative = inhibition was -14.8% [at 11.4 µM] (inactive).

As for `Nc1ncnc2c1cnn2-c1ccccc1`, the AC50 result was “inactive”.

`COc1ccc(CSC2=C(C#N)C(=O)NC3(CCCCC3)S2)cc1`: the activity, negative = inhibition is -12.2% [at 11.4 µM] (inactive).

Regarding `O=C(O)c1cccc2cccc(-c3cccc4cccc(C(=O)O)c34)c12`, the activity, negative = inhibition was -5.55% [at 11.4 µM] (inactive).

Consider `COc1cc([N+](=O)[O-])ccc1NC(=O)CCCOc1cccc(C)c1`, for which the AC50 is 5.01 µM (active).

Turning to `COC(=O)[C@H](Cc1ccccc1)NC(=O)[C@@H](C)CO`, the activity, negative = inhibition is -44.5% [at 11.4 µM] (inactive).

For `CSc1nc2ccccc2cc1/C=C(\C#N)c1ccc(Cl)cc1Cl`, the activity, negative = inhibition is 25.6% [at 11.4 µM] (inactive).

As to `CCc1nc(SCC(=O)NCCc2ccccc2)c2oc3ccccc3c2n1`, the AC50 was 3.55 µM (active).

Regarding `CS(=O)(=O)N1CCC[C@@]2(CCN(c3ccccc3)C2)C1`, the AC50 is 12.6 µM (active).

Consider `NC(=O)CNC(=O)[C@@H]1CC2(CC(c3ccccc3)=NO2)CN1C(=O)c1ccc(Br)cc1` (stereo partly drawn), for which the activity, negative = inhibition is -5.09% [at 11.4 µM] (inactive).

As for `Cc1ccc(Nc2nnc(-c3ccc4c(c3)OCO4)o2)c(C)c1`, the AC50 is 3.16 µM (active).

In the case of `Cc1cnc(CNc2cc(-c3ccc(C(=O)N(C)C)cc3)ncn2)cn1`, the AC50 result was “inactive”.

Turning to `O=C(O)CCC(=O)c1ccc(Cl)cc1`, the activity, negative = inhibition was 1.22% [at 11.4 µM] (inactive).

Regarding `O=C(CC1C(=O)N(c2ccc(Cl)cc2)C(=S)N1CCc1ccncc1)Nc1ccc(F)cc1` (stereo not drawn), the AC50 is 1.26 µM (active).

Regarding `O=C(NN1C(=O)c2ccccc2C1=O)C1CCCCC1`, the AC50 result is “inactive”.

Take `COc1cc(NC(=S)Nc2ccc(S(=O)(=O)N3CCOCC3)cc2)cc(OC)c1OC`: the AC50 is 15.8 µM (active).

Turning to `O=[N+]([O-])c1ccc(NN=C2c3ccccc3Cc3ccccc32)c([N+](=O)[O-])c1`, the activity, negative = inhibition is -5.06% [at 11.4 µM] (inactive).

On to `Cc1noc(NC(=O)Nc2ccccc2F)c1C#N`, for which the activity, negative = inhibition is -12.9% [at 11.4 µM] (inactive).

Take `Cc1cc(C)c2nc3c(c([C@H](O)[C@@H]4CCCCN4)c2c1)CC/C3=C/c1ccc(Cl)cc1`: the activity, negative = inhibition is -1.86% [at 11.4 µM] (inactive).

`COc1cccc(NC(=O)CSc2nnc(CN3CCOCC3)n2C)c1`: the AC50 result was “inactive”.

Consider `CCOC(=O)c1sc(C)c(C(=O)NCC(C)(C)CN(C)C)c1N`, for which the AC50 entry is “inactive”.

Take `C[C@H](Nc1ncnc2sc3c(c12)CCC3)C(=O)O`: the AC50 entry was “inactive”.

Take `CCCC(c1cc(C(C)(C)C)c(O)cc1C)c1cc(C(C)(C)C)c(O)cc1C`: the activity, negative = inhibition was 5.69% [at 11.4 µM] (inactive).

`CNC[C@H](O)[C@H](O)[C@H](O)[C@H](O)CO`: the activity, negative = inhibition was -7.18% [at 25.6 µM] (inactive).

`Cc1noc(N)c1C(=O)Nc1ccc(F)cc1`: the activity, negative = inhibition was 11.9% [at 2.29 µM] (inactive).

As for `Cc1ccc(S(=O)(=O)CCC(=O)Nc2nc3c(s2)CCCC3)cc1`, the AC50 was 8.91 µM (active).

`COc1ccc(-c2cnnc(CCCn3ccnc3-c3ccccc3)n2)cc1`: the AC50 is 6.31 µM (active).

In the case of `CCCCCCCCCCCCCCCC(=O)NC[C@@H](COP(=O)([O-])OCC[N+](C)(C)C)OCC`, the AC50 was 25.1 µM (active).

As to `COc1ccc(-c2ccc3c(n2)CCCN3C[C@H](O)CN2CCCc3nc(-c4ccc(Br)cc4)ccc32)cc1`, the activity, negative = inhibition is -28.9% [at 11.4 µM] (inactive).

As for `Cc1cccc(CNc2ncnc3ccc(-c4ccoc4)cc23)c1`, the AC50 is 3.98 µM (active).

Take `COCCN1C(=O)C(=O)/C(=C(/O)c2cccc(OC)c2)C1c1ccc(C)o1` (stereo not drawn): the AC50 result is “inactive”.

For the compound `O=C1Nc2cc(C(=O)N3CCOCC3)ccc2SC1N1CCOCC1` (stereo not drawn), the AC50 entry is “inactive”.

Turning to `CCc1c(C(=O)O)[nH]c2ccc(Br)cc12`, the AC50 entry was “inactive”.

Turning to `CN(C)c1ncc2nc(-c3cc(F)cc(F)c3)c(=O)n(CCc3ccccc3)c2n1`, the AC50 result is “inactive”.

Take `Cc1cc(C)c(C#N)c(SCS(=O)c2ccc(C(C)(C)C)cc2)n1` (stereo not drawn): the AC50 was 7.94 µM (active).

`C[C@@H](N=C(N)N)C(=O)O`: the activity, negative = inhibition was -8.02% [at 11.4 µM] (inactive).

Turning to `Cc1nc2nc[nH]n2c(=O)c1NC(=O)CC12CC3CC(CC(C3)C1)C2`, the AC50 result is “inactive”.

As to `C(=C\c1nnc(-c2cccs2)o1)/c1ccccc1`, the AC50 entry was “inactive”.

For `COC(=O)[C@@]1(Cc2ccc(F)cc2)[C@H]2c3cc(C(=O)N4CCCC4)n(CCc4ccc(OC)c(Br)c4)c3C[C@H]2CN1C(=O)c1ccccc1`, the AC50 is 2.51 µM (active).

Consider `OC[C@@H]1O[C@H](O)[C@@H](Cl)[C@H](O)[C@@H]1O`, for which the AC50 result was “inactive”.

Regarding `COc1ncc2nc(-c3cccs3)c(=O)n(C)c2n1`, the AC50 was 15.8 µM (active).

On to `COc1ccc(OCc2nnc(SCC(=O)O)n2N)cc1`, for which the AC50 entry is “inactive”.

With `CC(=O)Oc1cc(C(F)(F)F)ccc1C(=O)O`, the AC50 result is “inactive”.

Regarding `CSc1nc(C)c(CCOC(=O)c2ccccc2)c(=O)[nH]1`, the AC50 entry is “inactive”.

For `COCC(C)n1c(C)cc(C(=O)CSc2nnc(Nc3ccccc3F)s2)c1C` (stereo not drawn), the AC50 is 1.58 µM (active).

For `N#Cc1ccccc1-c1ccc2ncnc(NCCN3CCOCC3)c2c1`, the AC50 was 10 µM (active).

As for `O=C1Nc2ccc([N+](=O)[O-])cc2C1(O)N1CCCCCC1` (stereo not drawn), the AC50 is 3.55 µM (active).

For the compound `Cc1cccc(C(=O)NC2CCN(C(=O)N3CCOCC3)CC2)c1`, the AC50 result was “inactive”.

With `O=C(O)CNc1ccc(C(=O)O)cc1`, the activity, negative = inhibition was -7.89% [at 11.4 µM] (inactive).

`CC(C)(CC(=O)Nc1ccccc1)C(=O)O`: the activity, negative = inhibition was -5.79% [at 11.4 µM] (inactive).

For the compound `CC(C)CCNC(=O)Cc1ccccc1[N+](=O)[O-]`, the AC50 result was “inactive”.

As to `CC(=O)N[C@@H](c1ccccc1)[C@]1(C)C[C@H]1[C@@H](C)C(=O)Nc1ccc2ccccc2c1`, the AC50 was 7.94 µM (active).

In the case of `CCOC(=O)c1sc(NC(=O)CSc2n[nH]c(-c3ccc(Cl)cc3Cl)n2)c(C#N)c1C`, the AC50 was 10 µM (active).

For the compound `CS(=O)(=O)Nc1cccc(-c2cncnc2NCc2cccnc2)c1`, the AC50 was 1 µM (active).

With `Cc1ccc(/C=C/C(=O)NC(=S)Nc2ccccc2C(=O)NC2CCCCC2)cc1`, the AC50 was 8.91 µM (active).

Regarding `Cc1ccc(C(=O)NNC(=O)C2CCCN(c3ncccn3)C2)cc1` (stereo not drawn), the AC50 result was “inactive”.

Consider `NC(=O)C[C@H](NC(=O)Cc1ccc(O)cc1O)C(=O)O`, for which the AC50 entry was “inactive”.

In the case of `COc1cccc(/C=N/NC(=O)c2cccc([N+](=O)[O-])c2)c1OS(=O)(=O)c1ccc(C)cc1`, the AC50 was 1.12 µM (active).

With `Cc1nnc(SCC(=O)N2CC(=O)Nc3ccccc32)n1Cc1ccccc1`, the AC50 was 7.94 µM (active).

Regarding `c1ccc(-c2nc(CSc3n[nH]c(-c4cccs4)n3)cs2)cc1`, the AC50 is 6.31 µM (active).

With `COc1cccc(NC(=S)NNC(=O)C(C)n2nc(C)c([N+](=O)[O-])c2C)c1` (stereo not drawn), the activity, negative = inhibition is -29.4% [at 2.29 µM] (inactive).

For the compound `COc1cccc(C(=O)Nc2cc(C(F)(F)F)ccc2Cl)c1`, the AC50 is 7.94 µM (active).

Turning to `O=C(O)[C@@H]1[C@@H]2C[C@H]([C@@H](Br)[C@H]2N2C(=O)CCC2=O)[C@@H]1C(=O)O`, the activity, negative = inhibition is 2.42% [at 11.4 µM] (inactive).

As to `CC(C)Oc1ccc(CSC(=N)N)cc1`, the AC50 entry is “inactive”.

Turning to `O=S(=O)(c1ccc(Br)cc1)N1CCN(S(=O)(=O)c2ccc(Br)cc2)CC1`, the activity, negative = inhibition is 0.222% [at 11.4 µM] (inactive).

As to `COC(=O)[C@@]1(Cc2ccc(F)cc2)[C@H]2c3cc(C(=O)N4CCCC4)n(CCc4ccc(O)c(O)c4)c3C[C@H]2CN1C(=O)c1ccccc1`, the AC50 was 2.51 µM (active).

Turning to `c1ccc(CN(CC2=NCCN2)c2ccccc2)cc1`, the AC50 entry was “inactive”.

Turning to `CC[N+](C)(CC)CCN1C(=O)c2ccccc2S1(=O)=O`, the activity, negative = inhibition is 6.19% [at 11.4 µM] (inactive).

For the compound `NC(=O)c1ccc(C2SCC(=O)N2Cc2ccccc2)cc1` (stereo not drawn), the AC50 result is “inactive”.

With `CCOC(=O)COc1c(OC)cc(Cl)cc1C1Nc2ccccc2C(=O)N1c1cccc(C)c1` (stereo not drawn), the AC50 is 3.98 µM (active).

The values above are taken from PubChem BioAssay AID1851 (National Center for Advancing Translational Sciences (NCATS), 2009).
